Results filed as inconclusive are left out. Calls of active or inactive are those of the source. The calls were made as follows: active = hit-call score of the fitted dose curve at least 0.9, where 1 is the maximum; inconclusive = response in the unintended direction; inactive = score below 0.9.
What follows are molecules tested against Retinoic acid receptor RXR-alpha (Homo sapiens) (UniProt P19793) (assay: OT_NURR1_NURR1RXRa_1440: Odyssey Thera (OT) 24-hour HEK293T Protein Complementation Assay for Nurr1/retinoid X receptor (RXR) (AID 2283386)).
Chain of Retinoic acid receptor RXR-alpha (Homo sapiens) (P19793 whole entry, looked up, the tested form may be a part): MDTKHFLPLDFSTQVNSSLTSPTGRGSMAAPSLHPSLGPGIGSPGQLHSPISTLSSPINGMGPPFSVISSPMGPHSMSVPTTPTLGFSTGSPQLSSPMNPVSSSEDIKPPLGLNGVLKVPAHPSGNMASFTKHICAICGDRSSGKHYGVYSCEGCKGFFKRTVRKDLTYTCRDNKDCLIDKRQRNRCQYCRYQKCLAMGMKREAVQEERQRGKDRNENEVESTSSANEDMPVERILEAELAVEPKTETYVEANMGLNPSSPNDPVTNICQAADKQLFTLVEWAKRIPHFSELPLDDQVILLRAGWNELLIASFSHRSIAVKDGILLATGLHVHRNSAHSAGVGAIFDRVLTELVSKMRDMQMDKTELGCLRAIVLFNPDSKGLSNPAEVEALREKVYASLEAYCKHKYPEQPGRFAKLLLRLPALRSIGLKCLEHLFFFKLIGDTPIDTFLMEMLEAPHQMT
Description: OT_NURR1_NURR1RXRa_1440 is a cell-based assay that uses HEK293T, a human kidney cell line, with measurements taken at 24 hours after chemical dosing in a 384-well plate.OT_NURR1_NURR1RXRa_1440 is one of one assay component(s) measured or calculated from the OT_NURR1_NURR1RXRa_1440 assay. It is designed to make measurements of protein fragment complementation, a form of binding reporter, as detected with fluorescence intensity signals by Protein-fragment Complementation technology.Data from the assay component OT_NURR1_NURR1RXRa_1440 was analyzed into 1 assay endpoint. This assay endpoint, OT_NURR1_NURR1RXRa_1440, was analyzed in the positive analysis fitting direction relative to DMSO as the negative control and baseline of activity. Using a type of binding reporter, measures of receptor for gain-of-signal activity can be used to understand the binding at the pathway-level as they relate to the gene RXRA. Furthermore, this assay endpoint can be referred to as a primary readout, because the performed assay has only produced 1 assay endpoint. To generalize the intended target to other relatable targets, this assay endpoint is annotated to the nuclear receptor intended target family, where the subfamily is non-steroidal.
Protein-fragment complementation assay, or PCA, is a method for the identification and quantification of protein-protein interactions. In the PCA, the proteins of interest ("bait" and "prey") are each covalently linked to fragments of a third protein (e.g. DHFR, which acts as a "reporter"). Interaction between the bait and the prey proteins brings the fragments of the reporter protein in close proximity to allow them to form a functional reporter protein whose activity can be measured.

Structure (SMILES) | outcome | AC50
CC(C)(C)N | inactive | –
CC(=O)OC1CCCCC1C(C)(C)C (stereo not given) | inactive | –
C1CNCCN1 | inactive | –
CCCCCC(=O)OCC | inactive | –
C=C1C[C@H]2[C@@H]3C=C(C)C4=CC(=O)CC[C@]4(C)[C@H]3CC[C@]2(C)[C@@]1(OC(C)=O)C(C)=O | – | 49.5 µM (active)
O=c1c(O)c(-c2ccc(O)cc2O)oc2cc(O)cc(O)c12 | inactive | –
COc1cc(O)c(C(=O)c2ccccc2)cc1S(=O)(=O)O | inactive | –
CCCC=C(C=O)CC | inactive | –
O=C(O)CC(C(=O)O)S(=O)(=O)O (stereo not given) | inactive | –
CC(C)(C)C1CCC(=O)CC1 | inactive | –
CC(C)COC(=O)CC(C(=O)OCC(C)C)S(=O)(=O)O (stereo not given) | inactive | –
CC1=CC=C(C(C)C)CC1 | inactive | –
O=C(Nc1ccccc1)c1cc(Cl)ccc1O | – | 16.1 µM (active)
NC(=O)Nc1ccccc1 | inactive | –
CCCCCCO | inactive | –
CCCCC(=O)O | inactive | –
CCC[Si](OC)(OC)OC | inactive | –
CCc1cccc(C)c1N | inactive | –
O=S(=O)(O)c1ccc(N=Nc2c(O)ccc3ccccc23)cc1 | inactive | –
CCC1COC(=O)O1 (stereo not given) | inactive | –

Structure (SMILES) | outcome | AC50
CC1(C)[C@@H]2CC[C@@]1(C)C(=O)C2 | inactive | –
COC(=O)c1ccccc1C | inactive | –
CCCCCCOc1ccc(N)cc1 | inactive | –
Fc1ccc(Br)cc1 | inactive | –
CCCC(CC)c1ccccc1 (stereo not given) | inactive | –
N#Cc1ccc(C2CCCc3cncn32)cc1 (stereo not given) | inactive | –
CCc1occc(=O)c1O | inactive | –
CN(C)Cc1cc(CN(C)C)c(O)c(CN(C)C)c1 | inactive | –
CCOC(=O)c1ccccc1C | inactive | –
CC1=NN(c2ccc(S(=O)(=O)O)cc2)C(=O)C1N=Nc1ccccc1 (stereo not given) | inactive | –
C/C=C/C=C/CCCCCCCO | – | 5.06 µM (active)
CCCCCCCCCCCCCC(=O)OC(C)C | inactive | –
c1ccc(Nc2cccc3ccccc23)cc1 | – | 82 µM (active)
CN(C)c1ccc2nc3ccc(=[N+](C)C)cc-3sc2c1 | – | 15.3 µM (active)
Cc1ccc([N+](=O)[O-])cc1N | inactive | –
O=C(O)c1cc(O)c2ccccc2c1O | inactive | –
CCCCC(CC)COC(=O)/C=C/c1ccc(OC)cc1 (stereo not given) | inactive | –
CCCCNS(=O)(=O)c1ccc(C)cc1 | inactive | –
CC(=O)/C=C/C1C(C)=CCCC1(C)C (stereo not given) | inactive | –
Cc1c(C(=O)c2c[nH]n(C)c2=O)ccc(S(C)(=O)=O)c1C1=NOCC1 | inactive | –

Source: PubChem BioAssay (EPA / NIEHS)
